Out of some 13,000 compounds screened, about 3,200 (25%) showed an effect of 50% or more. The list shows a part of the results.
Test system: P. falciparum stage V gametocytes
Design: BacTiter-Glo ATP luminescence viability of purified stage V gametocytes in 384-well plates, per cent inhibition versus DMSO
Conditions: 48 h, 5 µM; inhibitor

SMILES	% Inhibition
Cc1cc(NC2CCCC2)nc(Nc2ccccc2C)n1 [TCMDC-133473]	-0.2818%
CCCCCC(C)c1cc(O)c2c(c1)OC(C)(C)C=C2C1=CCN(Cc2ccccc2)CC1 (centres unmarked) [TCMDC-131350]	-56.28%
COc1ccc(C=Cc2ccc(-c3c(C)[nH]c(C)c(Cl)c3=O)cc2)cc1OC [TCMDC-135788]	33.6%
C[C@H](Cc1ccc(CCc2ccc(C[C@@H](C)NC[C@H](O)c3cccc(Cl)c3)cc2)cc1)NC[C@H](O)c1cccc(Cl)c1 [TCMDC-131551]	114.3%
Cc1ccc(Nc2nnc(SCC(=O)Nc3ccc(CN4CCCC4)cc3)s2)cc1 [TCMDC-125043]	65.4%
O=C(/C=C/c1cccc(Br)c1)NCCCCCN1CCC(c2c[nH]c3ccccc23)CC1 [TCMDC-139233]	3.439%
O=C(/C=C/c1ccc(Cl)c(Cl)c1)NCCCCCN1CCC(NC(=O)Nc2ccc3c(c2)OCO3)CC1 [TCMDC-135718]	-35.92%
COc1ccc(NC(=O)/C=C/c2ccccc2Cl)cc1OCCN1CCC(N2CCCC2)CC1 [TCMDC-140919]	-16.17%
CCCc1cc(NCc2ccncc2)nc(Nc2ccc(F)cc2)n1 [TCMDC-134012]	34.89%
N#Cc1cccc(Nc2nccc(NCC(O)c3ccccc3C(F)(F)F)n2)c1 (centres unmarked) [TCMDC-136576]	-28.54%
CCN(CCCN1CCCCC1)c1cc(C)nc(Nc2ccc(C)cc2C)n1 [TCMDC-132445]	14.07%
CCN(CC)CCOc1c(Cl)cc(Cl)cc1CNCCCNc1cc(=O)c2ccccc2[nH]1 [TCMDC-139684]	26.89%
CN(C)CCC(O)C=C(c1ccc(Cl)cc1)c1ccc(Cl)cc1 (centres unmarked) [TCMDC-132094]	12.81%
O=C(/C=C/c1ccc(Cl)cc1Cl)NCCCCCN1CCC(c2c[nH]c3ccccc23)CC1 [TCMDC-139696]	89.84%
COc1cccc(CCc2cccc(CNC(C)=O)c2)c1 [TCMDC-139277]	-0.06569%
O=C(C=CC(=O)N1CCCCC1)NCc1ccccc1 [TCMDC-131645]	19.39%
Nc1nc(N)c2nc(C3CC=CCC3)c(N)nc2n1 (centres unmarked) [TCMDC-141989]	6.679%
O=C(Nc1cccc(CN2CCCN(CCc3ccccc3)CC2)c1)c1cc2ccccc2s1 [TCMDC-141870]	77.28%
O=C(CC1CCCC1)N(CC1CCN(Cc2ccc(C(F)(F)F)cc2)CC1)c1ccc(N2CCOCC2)c(F)c1 [TCMDC-135855]	9.841%
Cn1cccc1C(=O)C(=O)Nc1ccc(-c2ccc(-c3nc4ccc(F)cc4[nH]3)cc2)cc1 [TCMDC-136780]	-3.552%
Cc1cc(Cl)ccc1N(Cc1ccccc1)c1ccnc(Cl)n1 [TCMDC-138722]	-10.33%

SMILES	% Inhibition
CCCCCCN1CCCN(Cc2ccc(C(=O)Nc3ccc(Cl)cc3)cc2)CC1 [TCMDC-136416]	35.96%
CC(Cc1ccc(C2=CCNCC2)cc1)NCC(O)c1cccc(C(F)(F)F)c1 (centres unmarked) [TCMDC-131537]	95.16%
COc1ccccc1C(=O)C1CCCN(C(=O)c2ccccc2C(F)(F)F)C1 (centres unmarked) [TCMDC-124693]	-57%
N#Cc1cccc(NC(=O)Nc2ccc3c(c2)CN(Cc2c[nH]c4ncccc24)C3)c1 [TCMDC-141757]	5.913%
NC(N)=NC(=O)Nc1cc(F)c(Cl)c(Cl)c1 [TCMDC-137462]	6.486%
CCCc1cc2c3c(N)nc(N)nc3ccc2n1CC [TCMDC-137946]	108%
O=C(Nc1cccc(CN2CCN(C(=O)c3cccc(Cl)c3)CC2)c1)c1cccs1 [TCMDC-136326]	0.1034%
CCCn1c(Sc2ccc(C#N)c([N+](=O)[O-])c2)nnc1-c1cc(OC)cc(OC)c1 [TCMDC-135577]	43.88%
CC(C)(C)CN1C(=O)C(c2ccccc2)(c2ccccc2)N=C1N [TCMDC-136760]	24.92%
CN(C)Cc1ccc(-c2ccc3c(Nc4ccc(Oc5ccccn5)cc4)ccnc3c2)o1 [TCMDC-138425]	93.82%
COc1cc(CN2CCC(N3CCc4cc(NC(=O)c5cc(C)on5)ccc43)C2)ccc1F (stereo not drawn) [TCMDC-135084]	-32.41%
CCN(Cc1cccc2ccccc12)c1ccc2nc(N)nc(N)c2c1 [TCMDC-137765]	-46.6%
COc1ccc(CNCCc2cccs2)cc1-c1cccc(S(=O)(=O)NCCN2CCCC2)c1 [TCMDC-132479]	91.1%
O=C(NC1CCC(N2CCC(Cc3ccc(F)cc3)CC2)CC1)c1cc2ccccc2[nH]1 (centres unmarked) [TCMDC-132894]	45.26%
COc1cc2nc(NCCn3nc(C)cc3C)nc(NCCc3ccccc3)c2cc1OC [TCMDC-135473]	52.48%
CC[C@H]1CN2CC[C@H]1C[C@H]2[C@H](O)c1cc(-c2ccc(C)cc2)nc2ccc(OC)cc12 [TCMDC-141192]	31.69%
CCOC(=O)c1[nH]c(-c2ccc(Cl)cc2)nc1NC(=S)NCCCN1CCOCC1 [TCMDC-138877]	37.64%
CCNc1cc(C(=O)N[C@@H](Cc2ccccc2)[C@H](O)CNCCCc2ccc(OC)cc2)cc(N2CCCC2=O)c1 [TCMDC-141685]	6.049%
O=C(NC1CCCc2ccccc21)[C@@H]1CCCN1C(=O)c1ccc(O)c(-c2cccc([N+](=O)[O-])c2)c1 (stereo partly drawn) [TCMDC-140798]	18.58%
COc1cc(C(=O)N2N=C(c3c(-c4ccccc4)c4cc(Br)ccc4[nH]c3=O)CC2c2cccc([N+](=O)[O-])c2)cc(OC)c1OC (centres unmarked) [TCMDC-124218]	43.01%

— PMC4552634, “A New Set of Chemical Starting Points with Plasmodium falciparum Transmission-Blocking Potential for Antimalarial Drug Discovery” (PLoS ONE, 2015)
